# Laboratory results taken from PubChem BioAssay (NCI).
# “And” between values parts separate entries of the source, which are not always exact repeats. Identical values can stand only once. The panel holds about 79,000 compounds, 15% with a hit somewhere; the sample as a whole holds those more often. A structure can be active in one record and inactive in another. The source made the active and inactive calls. Rule as the data show it: active = growth inhibition above about 70%; inactive = the rest.
# Assay: NCI Yeast Anticancer Drug Screen. Data for the bub3 strain (AID 167)
# Conditions: S. cerevisiae bub3 mutant strain, at 50.0 µM, stronger effect = higher value
# In short: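 Screening used yeast with an engineered genetic alteration affecting cell cycle control. Compound-exposed cultures were compared with vehicle cultures, and reduced growth was taken as inhibition.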
row,Compound,growth inhibition
1,O=[As]c1ccc(C(=O)O)cc1 (stereo not given),-7.2% (inactive)
2,CCCC[As](CCCC)SC1OC(COC(C)=O)C(OC(C)=O)C(OC(C)=O)C1OC(C)=O (stereo not given),98.5% (active)
3,O=C([O-])c1ccccc1Nc1ccccn1.O=C([O-])c1ccccc1Nc1ccccn1.[Ni+2],-16.8% (inactive)
4,Nc1cc(N)c([N+](=O)[O-])cc1[N+](=O)[O-],9.8% (inactive)
5,C(#CCN1CCCCCC1)CN1CCCCCC1,-14.1% (inactive)
6,Cc1ccc(OP(=O)(Oc2ccc(C)c(C)c2)Oc2ccc(C)c(C)c2)cc1C,5.2% (inactive)
7,CCCCC(CC)C(=O)O (stereo not given),-13.7% (inactive) and 6.6% (inactive)
8,Nc1ncnc2c1ncn2C1OC(CO)C2NP(=O)(N(CCCl)CCCl)OC21 (stereo not given),-6.15% (inactive) and -15.6% (inactive)
9,NCCN.NCCN.[Cl-].[O]=[Re]=[O],-22.4% (inactive)
10,Br[CH](Br)[Hg][c]1ccccc1,99.2% (active)
11,CCCCOC1OCN(C2CCCCC2)CC1(C)C (stereo not given),36.8% (inactive)
12,O=C(NP(=O)(N1CC1)N1CC1)c1cc(I)ccc1I,12.9% (inactive)
13,Cc1cc(N(C)CCCl)ccc1N=Nc1ccccc1C(=O)O,23.4% (inactive)
14,CCCOC(=O)c1cncn1C(C)c1ccccc1 (stereo not given),35.6% (inactive)
15,CC[N+]1(CC)CC[N+](CC)(CC)CC1,-0.9% (inactive)
16,NC(N)=N/N=C/C(=N\N=C(N)N)C(O)C(O)C(O)C(O)CO (stereo not given),-3.8% (inactive) and 7.3% (inactive)
17,N.O=S(=O)(O)O.[Al],-5.1% (inactive)
18,CC(C)OC(=S)S.[Cu+2],-15.2% (inactive)
19,CC1=CC(C(=O)O)P(C)(=O)C1 (stereo not given),0.4% (inactive)
20,C[CH2][Sn]([CH2]C)([n]1c(C)nc2ccccc21)[n]1c(C)nc2ccccc21,10.3% (inactive)

row,Compound,growth inhibition
1,CCC[As](=O)(O)CC(C)C,-0.4% (inactive)
2,C1CC[N-]CC1.C1CC[N-]CC1.[Cl][Pd][Cl],10.8% (inactive)
3,O=C(O)c1ccccc1,-20.5% (inactive) and -3.8% (inactive)
4,O=C(CCl)Oc1ccccc1Cl,-23.9% (inactive)
5,N#CCCCBr,-2% (inactive)
6,CCCCOCN(COCCCC)C(C)Cc1ccccc1 (stereo not given),-2.25% (inactive)
7,CC(O)CN(CCN(CC(C)O)CC(C)O)CC(C)O.O=[N+]([O-])O.[Cu+2] (stereo not given),-29.6% (inactive)
8,CC1CCC(OC(=O)CCl)CC1 (stereo not given),8.95% (inactive)
9,O=[N+]([O-])c1ccc(CCl)cc1,-23.9% (inactive)
10,CCN(CC)CCN(Cc1ccccc1)C(=O)C(O)(c1ccccc1)c1ccccc1,-1.5% (inactive)
11,[Cl][Sn]([Cl])([c]1ccccc1)[c]1ccccc1,48.4% (inactive) and 95.8% (active)
12,O=NN1CCNCC1,-5.9% (inactive) and -6.1% (inactive)
13,C=C(C)C(=O)OCC12CCC(C)=CC1OC1C(=O)C(OC(=O)C(=C)C)C2(C)C12CO2 (stereo not given),-10.1% (inactive)
14,OCCN=Cc1ccccc1O.OCCN=Cc1ccccc1O.[Ni],12.8% (inactive)
15,CN1C(=O)C2(Cc3cn(C45CC67SSC(CO)(C(=O)N6C4Nc4ccccc45)N(C)C7=O)c4ccccc34)SSC1(CO)C(=O)N2C (stereo not given),90.8% (active)
16,COC(=O)C1(C(=O)OC)ON1C(C)(C)C (stereo not given),-5% (inactive)
17,Oc1c(Cl)cc(Cl)cc1C1N(Cc2ccc(N(CCCl)CCCl)cc2)CCCN1Cc1ccc(N(CCCl)CCCl)cc1,3.7% (inactive)
18,CCCCN(CCCC)CC(O)c1ccc(Cl)c(Cl)c1 (stereo not given),18% (inactive)
19,COP(=O)(NC(C)=O)OC,-10.5% (inactive)
20,CCOC(=O)C[CH2][Sn]([Cl])([Cl])[Cl],4.3% (inactive)
